According to PubChem BioAssay (NCATS):
Several values for one entry are separate records, joined by “and”; a condition that tells them apart may be missing. Equal entries are not always repeated. Records with an inconclusive call do not appear. Activity calls are given as the source filed them. Unless noted, calls come from the whole dose curve; as a rule, active = well fitted curve in the direction sought with a large enough effect; inconclusive = small, poorly fitted or top-dose-only effect, or another doubt; inactive = no such curve, though single readings can be large; an effect the other way counts as inactive or inconclusive.

Legend:
[1] = Cell Viability - MRC5 (AID 434; calls by dose curve;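 note: potency is the fitted concentration of half-maximal effect; cells exposed to compound for 40 hours at 37 °C; potency reflects cytotoxicity seen as loss of intracellular ATP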); conditions: MRC5 lung fibroblast viability, qHTS
How it was run: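 Decrease in intracellular ATP, quantified by luciferase light output, reflects compound toxicity toward MRC5 cells exposed for 40 hr in complete culture medium. Concentration-response curves, scaled between DMSO and 100 uM tamoxifen, gave AC50 values.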

[2] = target: Mitogen-activated protein kinase 10 (Mus musculus) (UniProt Q61831); assay: JNK3 AlphaScreen Assay (AID 530; active = well fitted curve in either direction with a large enough effect, not every such curve was filed as active;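 note: kinase came from lysate of stimulated human HepG2 cells; signal reports phosphorylation of biotinylated GST-cJun 1-79 at Ser73 with 10 µM ATP; % is set by controls: 0 for no effect and ±100 for the full control effect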); conditions: JNK3 lysate, c-Jun phosphorylation; series mostly up to 57.1 µM
How it was run: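 Biotinylated GST-cJun(1-79) served as substrate for JNK3 in HepG2 lysates stimulated with IL-1beta and TNF-alpha. ATP was 10 uM final, pH 7.6. Ser73 phosphorylation was quantified by AlphaScreen (680 nm excitation).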

[3] = Cell Viability - HUV-EC-C (AID 542); conditions: HUV-EC-C endothelial cell viability, qHTS; series mostly up to 92.2 µM; note: % is set by controls: 0 for no effect and ±100 for the full control effect; nearly all actives have a fitted effect of over 35% in size
How it was run: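 Concentration-dependent ATP loss in HUV-EC-C cells is the measure. Exposure lasts 40 hr at 37 °C; luminescence follows CellTiter-Glo addition, and Hill fits give AC50.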

[4] = Cell Viability - Mesenchymal (AID 546); conditions: mesenchymal cells viability, qHTS; series mostly up to 91.7 µM;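 note: cells exposed to compound for 40 hours before reading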
How it was run: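 In this qHTS cytotoxicity format, glomerulus-derived human mesenchymal kidney cells received compound for 40 hr, then luciferase-based ATP quantitation. Concentration-response data were fitted with the Hill equation.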

[5] = Cellular Toxicity (caspase-3) HepG2 (AID 654); conditions: HepG2 caspase-3 activation, luminescence, 0% = DMSO only, 100% = tamoxifen; series mostly up to 92.2 µM;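 note: cells exposed to compound for 16 hours before reading; 0% = DMSO alone and 100% = caspase signal from 100 µM tamoxifen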
How it was run: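 Concentration-response AC50 values reflect caspase-3/7 induction in HepG2 cells after 16 hours of compound exposure, quantified by luminescence from liberated aminoluciferin and referenced to 100 uM tamoxifen as full stimulation.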

[6] = Cellular Toxicity (caspase-3) Jurkat (AID 655); conditions: Jurkat caspase-3 activation, luminescence; caspase-3 activation: at 92.2 µM (top of the series), DMSO = 0%, tamoxifen = 100%;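 note: cells exposed to compound for 16 h at 37 °C before reading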
How it was run: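 5000 Jurkat cells/well; compound 16 hr, 37 °C; Caspase-Glo 3/7 added, 20 min RT; luminescence read. Norm: DMSO = 0%, tamoxifen 100 uM = 100%. AC50, Hill model.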

[7] = Cellular Toxicity (caspase-3) BJ (AID 658); conditions: BJ fibroblasts, luminescence, normalized: DMSO 0%, staurosporine 100%; series mostly up to 91.7 µM
How it was run: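 Plated BJ cells (1000/well) rested 5 hr, received compound for 16 hr at 37 °C, then Caspase-Glo 3/7 reagent for 1 hr at room temperature before luminescence reading.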

[8] = Cellular Toxicity (caspase-3) SK-N-SH (AID 661); conditions: SK-N-SH caspase-3 activation, qHTS; series mostly up to 91.7 µM
How it was run: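 Apoptosis readout in SK-N-SH neuroblastoma: Caspase-Glo 3/7 luminescence following 16 hr treatment in complete culture medium. Normalization used DMSO and 10 uM staurosporine controls.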

[9] = Cellular Toxicity (caspase-3) H-4-II-E (AID 663); conditions: H-4-II-E rat hepatoma; Potency: caspase-3 activation; series mostly up to 92.2 µM;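 note: cells exposed to compound for 16 hr before readout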
How it was run: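 Caspase 3/7 activation measured in H-4-II-E cells in complete culture medium after 16 hr treatment at 37 °C, using luciferase-coupled substrate readout; AC50 values come from Hill-equation fits of normalized concentration-response data.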

[10] = Cellular Toxicity (caspase-3) Hek293 (AID 664); conditions: HEK293 caspase-3 activation, DMSO = 0%, 100 µM tamoxifen = 100%; at 92.2 µM (top of the series);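 note: cells exposed to compound for 16 h at 37 °C before readout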
How it was run: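 Apoptosis readout: Caspase-Glo 3/7 signal in human HEK293 cells following 16-hour compound incubation. Responses scaled between DMSO baseline and 100 uM tamoxifen.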

[11] = Cellular Toxicity (caspase-3) N2a (AID 665); conditions: N2a cells, luminescence, normalized: DMSO 0%, 10 µM staurosporine 100%; series mostly up to 92.2 µM;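 note: compound exposure lasted 16 h at 37 °C before readout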
How it was run: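 Concentration-response qHTS: compound-induced caspase-3/7 luminescence in N2a cells (16 h, 37 °C), relative to DMSO and 10 uM staurosporine controls; AC50 obtained using the standard Hill equation.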

[12] = Cellular Toxicity (caspase-3) Renal Proximal Tubule (AID 667); conditions: renal proximal tubule cells; series mostly up to 91.7 µM;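 note: cells exposed to compound for 16 hours at 37 °C before detection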
How it was run: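 AC50 derived by standard Hill fit of concentration-response data, normalized between DMSO basal and 10 uM staurosporine as 100% stimulation. Cells: primary rat kidney proximal tubule, 16 h treatment at 37 °C.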

[13] = MultiTox-Fluor Cytotoxicity Assay - LYMP1-003 - Dead Cells (AID 961); conditions: LYMP1-003 lymphoblastoid cells, dead-cell protease fluorescence; series mostly up to 92.2 µM; note: nearly all actives have a fitted effect of over 70% in size
How it was run: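 Dead-cell protease release, detected as bis-AAF-R110 fluorescence at 485/520 nm, was measured in LYMP1-003 cells after 16 h compound treatment at 37 C. AC50 values came from Hill-modeled qHTS curves normalized to DMSO (0%) and 15 uM tetraoctylammonium bromide (100%).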

[14] = MultiTox-Fluor Cytotoxicity Assay - LYMP1-003 - Live Cells (AID 962); conditions: LYMP1-003 lymphoblastoid cells, MultiTox-Fluor live-cell protease fluorescence; series mostly up to 92.2 µM;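 note: cells exposed to compound for 16 hours at 37 °C; 0% = DMSO only and full loss = 92 µM tetraoctylammonium bromide; cytotoxic hits lower the live-cell protease signal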
How it was run: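 Human lymphoblastoid line LYMP1-003 in complete culture medium, treated 16 hr with titrated compounds. Viable cells quantified via cell-permeant GF-AFC substrate fluorescence; AC50 derived by Hill fitting.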

[15] = target: Peroxisome proliferator-activated receptor gamma (Homo sapiens) (UniProt P37231); assay: qHTS assay for small molecule agonists of peroxisome proliferator-activated receptor gamma signaling (AID 588536; active = well fitted curve in the direction sought with a large enough effect in the signal ratio, with a control signal flat, not every such curve was filed as active; the % refers to the signal ratio;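 note: 0% = DMSO basal wells and 100% = rosiglitazone at 2 µM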); conditions: HEK293 PPARg-UAS-bla, beta-lactamase ratio, 16 h, percent of rosiglitazone response, DMSO as zero; series mostly up to 76.7 µM
How it was run: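 This is an agonist-mode beta-lactamase reporter assay in HEK293 PPAR-gamma-UAS-bla cells with 1% charcoal/dextran FBS. Compound titrations ran 16 h at 37 C before CCF4 detection. EC50 and efficacy are Hill fits scaled to 2 uM rosiglitazone (100%) and DMSO basal.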

[16] = qHTS assay for environmental chemicals that activate the Aryl hydrocarbon Receptor (AhR) signaling pathway (AID 651777); conditions: 1A2-DRE human hepatoma cells, luciferase, 24 h; activation: active compounds read high; note: % of control where 0% means no effect; nearly all actives have a fitted effect of over 15% in size
How it was run: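 Measured luciferase activity, read 30 min after One-Glo addition at room temperature, from human hepatoma cells bearing a dioxin response element–CYP1A2 promoter reporter and exposed to compound for 24 hr at 37 C.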

[17] = qHTS assay for cell viability of HEK293 cells (AID 743288); conditions: ATP luminescence (CellTiter-Glo), 18 h, active compounds read low; note: % is set by controls: 0 for no effect and ±100 for the full control effect; nearly all actives have a fitted effect of over 50% in size
How it was run: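 Viable-cell counts were inferred from luciferase-based ATP content in HEK293 cells seeded at 2,000/well, pre-incubated ≥5 h, then dosed with DMSO-solubilised compounds for 18 h at 37 C.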

[18] = target: Nuclear receptor subfamily 1 group I member 2 (Rattus norvegicus) (UniProt Q9R1A7); assay: qHTS assay for small molecule activators of the rat pregnane X receptor (rPXR) signaling pathway (AID 651751; call rule not given here; note: 0% is about no effect); conditions: rPXR reporter cells, luciferase (One-Glo), 24 h
[19] = qHTS assay for cell viability of the p53RE-bla HCT-116 cell line (AID 743292); conditions: p53RE-bla HCT-116 viability, ATP luminescence, 16 h; series mostly up to 95 µM; note: % is set by controls: 0 for no effect and ±100 for the full control effect; nearly all actives have a fitted effect of over 55% in size
How it was run: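 Intracellular ATP of p53RE-bla HCT-116 cells measured by luciferase luminescence following 16 h compound incubation at 37 C; DMSO-only wells served as vehicle controls.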

[20] = Cell Viability - LYMP2-013 (AID 970); conditions: LYMP2-013 lymphoblastoid cells viability; series mostly up to 92.2 µM;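 note: 0% = DMSO only and full inhibition = tetraoctylammonium bromide control; nearly all actives have a fitted effect of over 55% in size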
How it was run: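 In complete culture medium, human lymphoblastoid cells were dosed for 24 hr at 37 C, with tetraoctylammonium bromide (6.4pM to 92 uM) as positive control. Viability reflects luciferase-based ATP signal; AC50 derived from concentration-response curves.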

Nuclear receptor subfamily 1 group I member 2 (Rattus norvegicus), sequence (Q9R1A7 whole entry, looked up): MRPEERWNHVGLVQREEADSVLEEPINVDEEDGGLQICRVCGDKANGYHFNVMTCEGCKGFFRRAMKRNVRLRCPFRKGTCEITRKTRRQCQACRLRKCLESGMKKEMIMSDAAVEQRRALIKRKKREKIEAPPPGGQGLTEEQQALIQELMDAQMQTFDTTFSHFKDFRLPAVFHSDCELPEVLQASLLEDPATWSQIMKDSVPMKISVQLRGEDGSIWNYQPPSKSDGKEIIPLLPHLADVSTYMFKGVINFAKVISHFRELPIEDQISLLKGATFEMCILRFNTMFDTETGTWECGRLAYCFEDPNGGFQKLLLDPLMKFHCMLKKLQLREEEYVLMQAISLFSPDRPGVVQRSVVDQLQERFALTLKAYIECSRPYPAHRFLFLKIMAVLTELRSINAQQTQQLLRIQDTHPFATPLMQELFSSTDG
Peroxisome proliferator-activated receptor gamma (Homo sapiens), sequence (P37231 whole entry, looked up): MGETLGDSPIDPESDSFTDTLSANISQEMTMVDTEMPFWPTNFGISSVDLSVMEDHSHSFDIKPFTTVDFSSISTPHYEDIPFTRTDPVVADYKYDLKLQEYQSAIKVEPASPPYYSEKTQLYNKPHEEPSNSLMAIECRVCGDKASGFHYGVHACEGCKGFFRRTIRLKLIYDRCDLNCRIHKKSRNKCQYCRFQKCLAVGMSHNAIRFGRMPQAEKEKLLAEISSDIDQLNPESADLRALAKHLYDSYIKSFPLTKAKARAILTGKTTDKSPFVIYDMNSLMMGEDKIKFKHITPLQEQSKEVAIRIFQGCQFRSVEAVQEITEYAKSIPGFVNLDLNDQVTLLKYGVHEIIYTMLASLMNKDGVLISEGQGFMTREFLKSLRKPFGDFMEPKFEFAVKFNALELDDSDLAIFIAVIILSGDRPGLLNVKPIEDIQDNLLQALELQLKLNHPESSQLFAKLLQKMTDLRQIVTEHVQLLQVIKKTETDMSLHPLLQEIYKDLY

CCC[N+](=O)[O-]
inactive: Potency [1] > 92 µM | Potency [2] | Potency [3] | Potency [4] | outcome [5] | caspase-3 activation [6] -1.47% | outcome [7] | Potency [8] | Potency [9] | caspase-3 activation [10] 0.185% | outcome [11] | outcome [12] | Potency [13] | outcome [14] | outcome [15] | activation [16] 1.28% | max response [17] 2.89% | max response [18] 7.37%

Cc1ccc(N)cc1C
inactive: Potency [1] > 92 µM | Potency [2] | Potency [3] | Potency [4] | outcome [5] | caspase-3 activation [6] 0.158% | outcome [7] | Potency [8] | Potency [9] | outcome [11] | outcome [12] | Potency [13] | outcome [14] | outcome [15] | activation [16] 3.36% | Potency [19]

COc1c(C(C)(C)C)cc([N+](=O)[O-])c(C)c1[N+](=O)[O-]
inactive: Potency [1] > 92 µM | Potency [2] | Potency [3] | Potency [4] | outcome [5] | caspase-3 activation [6] -1.52% | outcome [7] | caspase-3 activation [10] 1.65% | outcome [11] | outcome [12] | Potency [13] | outcome [14] | Potency [20] | outcome [15] | activation [16] 0.103% | max response [17] -7.25% | Potency [19] | max response [18] 5.88%

O=C(Cl)OCc1ccccc1
inactive: Potency [1] > 92 µM | Potency [2] | Potency [3] | Potency [4] | outcome [5] | caspase-3 activation [6] 0.751% | outcome [7] | Potency [9] | caspase-3 activation [10] 0.783% | outcome [11] | outcome [12] | Potency [13] | Potency [20] | outcome [15] | activation [16] 0.249% | max response [17] -3.33% | Potency [19] | max response [18] 4.69%

Clc1cc(Cl)c(Cl)c(Cl)c1
inactive: Potency [1] > 92 µM | Potency [2] | Potency [3] | Potency [4] | outcome [5] | caspase-3 activation [6] 0.108% | outcome [7] | Potency [8] | Potency [9] | caspase-3 activation [10] -0.644% | outcome [11] | outcome [12] | Potency [13] | outcome [14] | Potency [20] | outcome [15] | activation [16] 0.248% | max response [17] -14.6% | Potency [19] | max response [18] -2.54%

N#CCBr
inactive: Potency [1] > 92 µM | Potency [2] | Potency [3] | Potency [4] | outcome [5] | outcome [7] | Potency [8] | Potency [9] | caspase-3 activation [10] 1.09% | outcome [12] | Potency [13] | outcome [14] | activation [16] 13.7% | Potency [19] | max response [18] -1.93%

CC(C)(C)c1ccccc1O
inactive: Potency [1] > 92 µM | Potency [2] | Potency [3] | Potency [4] | outcome [5] | caspase-3 activation [6] -1.03% | outcome [7] | Potency [8] | caspase-3 activation [10] -1.2% | outcome [11] | Potency [13] | outcome [14] | Potency [20] | outcome [15] | activation [16] 1.34% and -1.14% | max response [17] -7.55% and -11.9% | Potency [19] | max response [18] -1.16% and -0.87%

Cc1coc2c1CCC(C)C2 (stereo not given)
inactive: Potency [1] > 92 µM | Potency [2] | Potency [3] | Potency [4] | outcome [5] | outcome [7] | Potency [8] | caspase-3 activation [10] 0.975% | outcome [11] | outcome [12] | Potency [13] | outcome [14] | Potency [20] | activation [16] 1.75% | Potency [19]

ClC(Cl)C(Cl)Cl
inactive: Potency [1] > 92 µM | Potency [2] | Potency [3] | Potency [4] | outcome [5] | caspase-3 activation [6] 1.02% | outcome [7] | Potency [8] | Potency [9] | caspase-3 activation [10] -0.455% | outcome [11] | outcome [12] | Potency [13] | outcome [14] | outcome [15] | activation [16] -2.65% | max response [17] -11.3% | Potency [19] | max response [18] 3.27%

CC(C)Br
inactive: Potency [1] > 92 µM | Potency [2] | Potency [3] | Potency [4] | outcome [5] | caspase-3 activation [6] 0.12% | outcome [7] | Potency [8] | outcome [11] | outcome [12] | outcome [14] | Potency [20] | outcome [15] | activation [16] -0.85% | max response [17] -0.407% | max response [18] -2.97%

C=CCc1cc(OC)c2c(c1)OCO2
inactive: Potency [1] > 92 µM | Potency [2] | Potency [3] | Potency [4] | caspase-3 activation [6] -0.188% | outcome [7] | Potency [9] | caspase-3 activation [10] 1.27% | outcome [11] | outcome [12] | outcome [14] | outcome [15] | activation [16] 0.0584% | max response [17] -6.53% | Potency [19] | max response [18] -3.31%

Cl/C=C\Cl
inactive: Potency [1] > 92 µM | Potency [2] | Potency [3] | Potency [4] | outcome [5] | caspase-3 activation [6] 0.747% | outcome [7] | Potency [9] | caspase-3 activation [10] 0.708% | outcome [11] | Potency [13] | outcome [14] | Potency [20] | activation [16] 0.819% | Potency [19] | max response [18] 3.59%

C=COC(C)=O
inactive: Potency [1] > 92 µM | Potency [2] | Potency [3] | Potency [4] | outcome [5] | outcome [7] | Potency [8] | Potency [9] | outcome [11] | outcome [12] | outcome [14] | Potency [20] | activation [16] 1.36% | Potency [19] | max response [18] 2.31%
